# Polio RdRp inh – inhibitors of poliovirus RNA polymerase binding and polymerization; P03300; poliovirus polymerase elongation, fluorescence polarization; active compounds read low; % elongation, % (compound at 16.7 µg/mL); 150,000 tested, 0.66% active; in the data active means % elongation below about 90%
# MenB inh – Mtb MenB enzyme inhibition | P9WNP5 | AID 540299 | 100,000 tested, 0.43% active | MenB enzyme assay, absorbance read-out | inhibition, % (concentration not given with the values); in the data active means inhibition above about 21%, passing the limit was not always enough
# Target sequence (P9WNP5 whole entry, looked up): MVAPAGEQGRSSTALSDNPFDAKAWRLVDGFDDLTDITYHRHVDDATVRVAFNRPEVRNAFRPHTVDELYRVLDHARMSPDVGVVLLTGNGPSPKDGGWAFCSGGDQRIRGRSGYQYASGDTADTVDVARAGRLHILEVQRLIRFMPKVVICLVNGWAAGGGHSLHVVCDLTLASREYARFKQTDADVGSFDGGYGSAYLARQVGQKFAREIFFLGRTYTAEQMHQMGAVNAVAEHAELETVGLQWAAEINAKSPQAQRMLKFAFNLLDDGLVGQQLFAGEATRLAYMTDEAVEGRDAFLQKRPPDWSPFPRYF
# MbtI inh – inhibitors of Mycobacterium tuberculosis siderophore enzyme MbtI; purified MbtI enzyme, fluorescence intensity read-out; inhibition, % (no concentration beside the values); 100,000 tested, 0.89% active; AID 493033; in the data active means inhibition mostly above about 56%, no sharp cut-off; inactive means mostly below about 77%
# AID504770 – E. coli YBA685 growth inhibition, screen for V. cholerae RctB inhibitors; E. coli YBA685 rctB-dependent plasmid, OD600 growth, 3 h; active compounds read low; z-score (concentration not given with the values); 130,000 tested, 0.27% active; in the data active means z-score below about -2, passing the limit was not always enough
# Active calls of the source: *; i = inactive; / = no result given; ! = not active in a repeat. A selection: hits, their analogues and other compounds. The true share with any hit is near 1.4%.
SMILES,Polio RdRp inh,MenB inh,MbtI inh,AID504770
S=c1[nH]c2ccccc2n1CCOc1ccccc1,99,-72,95*,0.2
COc1ccc(S(=O)(=O)Nc2ccc(O)c(Sc3ncn[nH]3)c2)cc1,101,-8,8,-0.9
CC(C)(C)N1Sc2ccccc2NC1=S,98,-6,90*!,-0.15
CC(C)Sc1nnc2oc3ccc(S(=O)(=O)N(C)C)cc3n12,6.0*,17,14,-0.3
O=C(CSc1nc2ccccc2c(=O)[nH]1)c1ccc(-c2ccccc2)cc1,104,0,1,0.45
O=C1CC(N2CCCC2)C(=O)N1c1ccccc1 (stereo not drawn),103,-13,63*,-1.1
Cc1nc(-c2ccc3[nH]c(=O)oc3c2)cs1,74*,-13,97*,-1.8
O=C(Cc1nc2ccccc2[nH]1)c1ccccc1,98,/,7,1
O=C1CSc2ccc(C(=O)OCC(=O)N3CCCc4ccccc43)cc2N1,102,8,60*,0.1
CC(=O)Nc1scc2c1c(=O)oc1ccccc12,103,-17,11,-0.6
COc1cc(OC)cc(C(=O)Nc2cc(NC(=O)c3ccco3)ccc2OC)c1,99,48*,9,-0.4
O=C1CSc2nnc(-c3cccs3)n21,57*,0,-102,-0.6
CC(C)(C(=O)Nc1ccc2c(c1)OCO2)C(=O)Nc1ccc2c(c1)OCO2,103,41*,4,0.3
C=CCNC(=S)N1CCC(C(=O)c2ccc(C)cc2)CC1,101,-16,2,-0.15
COc1ccc(CN2CCN(c3cccc(C(F)(F)F)c3)CC2)cc1C,103,-49,12,0.4
COc1cccc(-c2csc(-c3c(N)c(C(=O)c4ccc5c(c4)OCO5)n4ccccc34)n2)c1,76*,/,/,/
CCC/C(O)=C1/C(=O)CC(c2ccccc2)CC1=NCc1ccccc1 (stereo not drawn),101,/,-10,0.1
O=C(NCc1ccccc1)C1CCC1,102,-3,/,-0.45
O=S(=O)(c1cccc(Cl)c1Cl)N1CCOCC1,100,33*,-6,0.95
N#CCC(=O)c1ccccc1,101,/,-2,0.4
CCOc1cc(C(=O)O)c(N)cc1OC,87*,12,100,-0.35
CC(C)Cn1cc(NC(=O)N2CCN(c3cccc(Cl)c3)CC2)c2ccccc2c1=O,106,/,/,/
CCN(CC)C(=S)Nc1ccc2oc(N(C)C)nc2c1,90*,-7,/,-0.5
Cc1ccc2o/c(=N\O)c(C(N)=O)cc2c1,100,-12,100*,-1.6
O=C(Cc1cccc(C(F)(F)F)c1)NNc1c(F)c(F)cc(F)c1F,100,-13,-13,0.35
SMILES,Polio RdRp inh,MenB inh,MbtI inh,AID504770
O=C(CSC1=NS(=O)(=O)c2ccccc2N1)N1CCCc2ccccc21,102,-12,19,0.3
CCC1(C)NC(=O)N(/N=C/C=C2\N(C)c3ccccc3C2(C)C)C1=O (stereo not drawn),104,-14,19,-0.35
COc1ccc(Nc2c(C#N)c(C)nn2-c2ccccc2)cc1,104,-33,-26,-0.05
Cn1c(N/C(=C\C(=O)c2cccs2)C(F)(F)F)nc2ccccc21,105,/,8,-2.7*
Cc1nn2c(COc3ccc(NC(=O)c4ccco4)cc3)nnc2c2ccccc12,102,-26,-13,-0.45
N#CC(C#N)=Cc1ccc(OC(=O)c2ccccn2)cc1,87*,-163,34,-0.85
O=C1Cc2ccccc2C(=O)N1Cc1ccco1,76*,/,-7,0.65
COC(=O)CSc1nc(C)cc(N2CCOCC2)n1,104,-42,4,-0.8
CC1(C)N=C(c2ccc(Cl)cc2)C(=S)N1,104,-16,9,-0.3
CCCn1c2c(c(O)c(C(=O)Nc3ccccc3F)c1=O)CCCC2,101,48*,-3,-0.45
CC(C)N1CSC(=S)N(C(C)C)C1,64*,-5,-8,-4*
Cc1ccc(-c2n[nH]c(=S)[nH]c2=O)cc1,107,-26,30,0.3
CC(=O)Nc1ccc(S(=O)(=O)N=S(C)(C)=O)cc1,102,-2,-7,0.35
COC(=O)c1cc2nc(-c3ccc(F)cc3)cc(C(F)(F)F)n2n1,87*,-15,/,0.15
CCCCC(CC)C(=O)Nc1nnc(C(C)C)s1 (stereo not drawn),99,1,70*,-0.25
C/C(=N\NC(N)=S)c1ccc(Cl)cc1,/,-54,61*,1.2
NC(=O)CSc1nc2ccc(Cl)cc2[nH]1,105,-3,5,-0.5
CN1CCc2c(sc3nc(=S)[nH]c(N)c23)C1,103,6,i,-1.3
CC1(C)CC(=O)C=C(NNc2ccccn2)C1,101,-78,58*,-0.55
NC1=NN=C(c2ccccc2)CS1,97,-57,65*,-0.6
O=c1oc2ccccc2c(O)c1Sc1ccccc1,96,-3,31,0.3
N#Cc1c(-c2ccccc2)cc(-c2ccccc2)nc1SCC(O)CS(=O)(=O)Cc1ccccc1 (stereo not drawn),80*,/,/,/
CSc1nnc(NC(=O)c2ccco2)s1,/,/,/,-1.1
C=CCn1c(NC(=O)c2ccccc2)c(C(=O)OCC)sc1=S,96,-137,78*,-0.05
O=C(O)CC(CP(c1ccccc1)c1ccccc1)C(=O)O (stereo not drawn),101,-146,-17,-1
SMILES,Polio RdRp inh,MenB inh,MbtI inh,AID504770
CCc1ccccc1NC(=O)CN1CCN(C(=O)CCS(=O)(=O)c2ccc(C)cc2)CC1,105,-26,-6,0.2
Cc1c(N)c(C)c(N)c(C)c1N,98,-44,16,0.4
Cc1ccccc1NC(=S)N/N=C/c1ccc(O)cc1O,81*,-59,21,1.9
CCCNC(=O)CSc1n[nH]c(=S)s1,101,-23,57*,0.95
O=c1/c(=C\c2ccccc2)sc2nc3ccccc3n12,97,/,29,-0.4
CCN(CC)C(=O)CN1C(=O)COCC1=O,99,26*,-9,0.05
COc1ccc2nc(SCC(=O)c3ccc(O)c(O)c3)[nH]c2c1,100,1,70*,-0.2
COCCOC(=O)C1=C(N)C(C(=O)Nc2cccc(C#N)c2)SC1=Nc1ccc(C)cc1C (stereo not drawn),103,-47,-48,1.2
O=C(Nc1ccc2nc3c(=O)[nH]c(=O)[nH]c3nc2c1)C(F)(F)F,72,-35,135,-0.15
S=c1[nH]c2ccc(Cl)cc2o1,100,-53,64*,-2*
CC1CCc2c(sc3nc(C(C)C)n4c(SCC(=O)NCc5ccco5)nnc4c23)C1 (stereo not drawn),103,27*,5,0.75
C=CCC(O)(CC=C)C1CCCN1 (stereo not drawn),103,-127,-8,2.2
CCCNCc1ccccc1,99,32*,-2,-0.1
Cc1cc(C)n(CC(C)O)c(=O)c1C#N (stereo not drawn),102,29,82,-0.25
O=C(Cc1c(F)cccc1Cl)NCCCn1ccnc1,102,40*,-1,0.95
O=C(Cc1ccc2c(c1)OCCO2)NCc1ccco1,/,7,28,1.4
CC1Sc2nnc(C(C)(C)C)n2N=C1c1ccc(Cl)cc1 (stereo not drawn),76*,-1,92,1.4
CCOC(=O)/C(C#N)=C\C1=C(N2CCCC2)CC(C)(C)OC1,101,i,62*,0

# High-throughput results from PubChem BioAssay.
